# Results reported in the supplement of paper PMC8728848.
# This excerpt belongs to a sample that is enriched for the strongest signals.
# B1: Protein L(B1-B4) (Finegoldia magna), Q51912 (protein)
# chain: KEETPETPETDSEEEVTIKANLIFANGSTQTAEFKGTFEKATSEAYAYADTLKKDNGEYTVDVADKGYTLNIKFAGKEKTPEEPKEEVTIKANLIYADGKTQTAEFKGTFEEATAEAYRYADALKKDNGEYTVDVADKGYTLNIKFAGKEKTPEEPKEEVTIKANLIYADGKTQTAEFKGTFEEATAEAYRYADLLAKENGKYTVDVADKGYTLNIKFAGKEKTPEEPKEEVTIKANLIYADGKTQTAEFKGTFAEATAEAYRYADLLAKENGKYTADLEDGGYTINIRFAG
# Assays:
# Test in all cases: glycan array binding signal (z-score within array); higher = stronger binding
# Conditions in all cases: glycan notation: IUPAC condensed, linker removed
# [1] = target: Fuc(a1-2)Gal(b1-3)GlcNAc(b1-3)[Fuc(a1-2)Gal(b1-3)GlcNAc(b1-6)]GalNAc
# Outline: (§1)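 Glycan array data were curated from 3228 arrays in the Consortium for Functional Glycomics database and kept only where the protein sequence was available. Glycan names were converted to IUPAC-condensed notation, and columns mapping to the same glycan were averaged. The binding signal is a within-array Z-score, averaged across arrays of the same protein sequence at different concentrations or buffers and across linkers. Negative Z-scores can be read as non-binding.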
# [2] = target: Fuc(a1-2)Gal(b1-3)[Fuc(a1-4)]GlcNAc(b1-3)[Gal(b1-4)GlcNAc(b1-6)]Gal(b1-4)Glc
# Outline: as §1
# [3] = target: Fuc(a1-2)Gal(b1-4)Fuc(a1-3)]GlcNAc(b1-2)Man(a1-3)[Fuc(a1-2)Gal(b1-4)[Fuc(a1-3)]GlcNAc(b1-2)Man(a1-6)]Man(b1-4)GlcNAc(b1-4)GlcNAc
# Outline: as §1
# [4] = target: Fuc(a1-2)Gal(b1-4)[Fuc(a1-3)]GlcNAc
# Outline: as §1
# [5] = target: Fuc(a1-2)Gal(b1-4)[Fuc(a1-3)]GlcNAc(b1-3)Gal(b1-4)[Fuc(a1-3)]GlcNAc(b1-3)Gal(b1-4)[Fuc(a1-3)]GlcNAc
# Outline: as §1
# [6] = target: Fuc(a1-2)[Gal(a1-3)]Gal(b1-3)GlcNAc(b1-2)Man(a1-3)[Fuc(a1-2)[Gal(a1-3)]Gal(b1-3)GlcNAc(b1-2)Man(a1-6)]Man(b1-4)GlcNAc(b1-4)[Fuc(a1-6)]GlcNAc
# Outline: as §1
# [7] = target: Fuc(a1-2)[Gal(a1-3)]Gal(b1-4)Glc
# Outline: as §1
# [8] = target: Fuc(a1-2)[Gal(a1-3)]Gal(b1-4)GlcNAc(b1-3)GalNAc
# Outline: as §1
# [9] = target: Fuc(a1-2)[Gal(a1-3)]Gal(b1-4)GlcNAc(b1-6)GalNAc
# Outline: as §1
# [10] = target: Fuc(a1-2)[GalNAc(a1-3)]Gal(b1-4)GlcNAc(b1-2)Man(a1-3)[Fuc(a1-2)[GalNAc(a1-3)]Gal(b1-4)GlcNAc(b1-2)Man(a1-6)]Man(b1-4)GlcNAc(b1-4)[Fuc(a1-6)]GlcNAc
# Outline: as §1
# [11] = target: Gal(b1-3)GlcNAc(b1-2)[Gal(b1-3)GlcNAc(b1-6)]Man(a1-6)[Gal(b1-3)GlcNAc(b1-2)Man(a1-3)]Man(b1-4)GlcNAc(b1-4)GlcNAc
# Outline: as §1
# [12] = target: Gal(b1-3)GlcNAc(b1-3)Gal(b1-4)GlcNAc(b1-6)[Gal(b1-3)GlcNAc(b1-3)]Gal(b1-4)Glc
# Outline: as §1
# [13] = target: Gal(b1-3)[Fuc(a1-4)]GlcNAc(b1-2)Man
# Outline: as §1
# [14] = target: Gal(b1-4)GlcNAc(b1-2)[Gal(b1-4)GlcNAc(b1-6)]Man(a1-6)[Gal(b1-4)GlcNAc(b1-2)Man(a1-3)]Man(b1-4)GlcNAc(b1-4)[Fuc(a1-6)]GlcNAc
# Outline: as §1
# [15] = target: Gal(b1-4)GlcNAc(b1-3)Gal(b1-4)GlcNAc(b1-2)Man(a1-3)[Gal(b1-4)GlcNAc(b1-3)Gal(b1-4)GlcNAc(b1-2)Man(a1-6)]Man(b1-4)GlcNAc(b1-4)[Fuc(a1-6)]GlcNAc
# Outline: as §1
# [16] = target: Gal(b1-4)GlcNAc(b1-3)Gal(b1-4)GlcNAc(b1-3)Gal(b1-4)GlcNAc(b1-3)Gal(b1-4)GlcNAc(b1-2)Man(a1-3)[Gal(b1-4)GlcNAc(b1-3)Gal(b1-4)GlcNAc(b1-3)Gal(b1-4)GlcNAc(b1-3)Gal(b1-4)GlcNAc(b1-2)Man(a1-6)]Man(b1-4)GlcNAc(b1-4)GlcNAc
# Outline: as §1
# [17] = target: Gal(b1-4)GlcNAc(b1-3)Gal(b1-4)GlcNAc(b1-3)Gal(b1-4)GlcNAc(b1-3)Gal(b1-4)GlcNAc(b1-3)Gal(b1-4)GlcNAc(b1-2)Man(a1-3)[Gal(b1-4)GlcNAc(b1-3)Gal(b1-4)GlcNAc(b1-3)Gal(b1-4)GlcNAc(b1-3)Gal(b1-4)GlcNAc(b1-3)Gal(b1-4)GlcNAc(b1-2)Man(a1-6)]Man(b1-4)GlcNAc(b1-4)GlcNAc
# Outline: as §1
# [18] = target: Gal(b1-4)GlcNAc(b1-3)Gal(b1-4)GlcNAc(b1-3)[Gal(b1-4)GlcNAc(b1-3)Gal(b1-4)GlcNAc(b1-6)]GalNAc
# Outline: as §1
# [19] = target: Gal3S(b1-3)GlcNAc
# Outline: as §1
# [20] = target: Gal3S(b1-4)[Fuc(a1-3)]Glc6S
# Outline: as §1
# [21] = target: GalNAc(b1-4)GlcNAc(b1-2)Man(a1-3)[GalNAc(b1-4)GlcNAc(b1-2)Man(a1-6)]Man(b1-4)GlcNAc(b1-4)GlcNAc
# Outline: as §1
# [22] = target: GlcA(b1-3)GlcNAc
# Outline: as §1
# [23] = target: GlcNAc(b1-3)Gal(b1-4)GlcNAc(b1-3)Gal(b1-4)GlcNAc(b1-2)Man(a1-3)[GlcNAc(b1-3)Gal(b1-4)GlcNAc(b1-3)Gal(b1-4)GlcNAc(b1-2)Man(a1-6)]Man(b1-4)GlcNAc(b1-4)[Fuc(a1-6)]GlcNAc
# Outline: as §1
# [24] = target: GlcNAc(b1-3)Gal(b1-4)GlcNAc(b1-3)Gal(b1-4)GlcNAc(b1-3)Gal(b1-4)GlcNAc(b1-2)Man(a1-3)[GlcNAc(b1-3)Gal(b1-4)GlcNAc(b1-3)Gal(b1-4)GlcNAc(b1-3)Gal(b1-4)GlcNAc(b1-2)Man(a1-6)]Man(b1-4)GlcNAc(b1-4)GlcNAc
# Outline: as §1
# [25] = target: GlcNAc6S(b1-3)Gal(b1-4)GlcNAc
# Outline: as §1
# [26] = target: Man(a1-3)[Man(a1-6)]Man(a1-6)[Man(a1-2)Man(a1-3)]Man(b1-4)GlcNAc(b1-4)GlcNAc
# Outline: as §1
# [27] = target: Man(a1-6)Man
# Outline: as §1
# [28] = target: Neu5Ac(a2-3)Gal(b1-4)GlcNAc(b1-2)Man(a1-3)[Neu5Ac(a2-6)Gal(b1-4)GlcNAc(b1-2)Man(a1-6)]Man(b1-4)GlcNAc(b1-4)GlcNAc
# Outline: as §1
# [29] = target: Neu5Ac(a2-3)Gal(b1-4)GlcNAc(b1-2)[Neu5Ac(a2-3)Gal(b1-4)GlcNAc(b1-4)]Man(a1-3)[GlcNAc(b1-4)][Neu5Ac(a2-3)Gal(b1-4)GlcNAc(b1-2)[Neu5Ac(a2-3)Gal(b1-4)GlcNAc(b1-6)]Man(a1-6)]Man(b1-4)GlcNAc(b1-4)GlcNAc
# Outline: as §1
# [30] = target: Neu5Ac(a2-3)Gal(b1-4)GlcNAc(b1-3)Gal(b1-4)GlcNAc(b1-3)Gal(b1-4)GlcNAc
# Outline: as §1
# [31] = target: Neu5Ac(a2-3)Gal(b1-4)GlcNAc(b1-3)Gal(b1-4)[Fuc(a1-3)]GlcNAc
# Outline: as §1
# [32] = target: Neu5Ac(a2-3)Gal(b1-4)GlcNAc6S
# Outline: as §1
# [33] = target: Neu5Ac(a2-3)[GalNAc(b1-4)]Gal(b1-4)GlcNAc(b1-3)GalNAc
# Outline: as §1
# [34] = target: Neu5Ac(a2-6)Gal(b1-4)GlcNAc(b1-3)Gal(b1-4)GlcNAc(b1-3)Gal(b1-4)GlcNAc(b1-2)Man(a1-3)[Neu5Ac(a2-6)Gal(b1-4)GlcNAc(b1-3)Gal(b1-4)GlcNAc(b1-3)Gal(b1-4)GlcNAc(b1-2)Man(a1-6)]GalNAc
# Outline: as §1
# [35] = target: Neu5Ac(a2-6)Gal(b1-4)GlcNAc(b1-3)Gal(b1-4)GlcNAc(b1-3)[Neu5Ac(a2-6)Gal(b1-4)GlcNAc(b1-3)Gal(b1-4)GlcNAc(b1-6)]GalNAc
# Outline: as §1
# [36] = target: Neu5Ac(a2-6)Gal(b1-4)GlcNAc(b1-6)GalNAc
# Outline: as §1
# [37] = target: Neu5Ac(a2-6)Gal(b1-4)GlcNAc(b1-6)[Gal(b1-3)GlcNAc(b1-3)]Gal(b1-4)Glc
# Outline: as §1
# [38] = target: Neu5Ac(a2-8)Neu5Ac(a2-3)Gal(b1-4)Glc
# Outline: as §1
# [39] = target: Neu5Ac(a2-8)Neu5Ac(a2-8)Neu5Ac(a2-3)Gal(b1-4)Glc
# Outline: as §1
# [40] = target: Neu5Ac9Ac(a2-3)Gal(b1-4)GlcNAc
# Outline: as §1
# [41] = target: Neu5Gc(a2-8)Neu5Gc(a2-3)Gal(b1-4)GlcNAc
# Outline: as §1
binder,measurement,setting,value
B1,glycan array binding signal (z-score),[1],2.77
same,glycan array binding signal (z-score),[2],-0.528
same,glycan array binding signal (z-score),[3],1.7
same,glycan array binding signal (z-score),[4],-0.142
same,glycan array binding signal (z-score),[5],0.159
same,glycan array binding signal (z-score),[6],3.09
same,glycan array binding signal (z-score),[7],0.047
same,glycan array binding signal (z-score),[8],3.09
same,glycan array binding signal (z-score),[9],-0.474
same,glycan array binding signal (z-score),[10],2.95
same,glycan array binding signal (z-score),[11],0.177
same,glycan array binding signal (z-score),[12],-0.192
same,glycan array binding signal (z-score),[13],1.5
same,glycan array binding signal (z-score),[14],2.92
same,glycan array binding signal (z-score),[15],0.486
same,glycan array binding signal (z-score),[16],2.06
same,glycan array binding signal (z-score),[17],0.528
same,glycan array binding signal (z-score),[18],4.22
same,glycan array binding signal (z-score),[19],-0.911
same,glycan array binding signal (z-score),[20],2.28
same,glycan array binding signal (z-score),[21],1.49
same,glycan array binding signal (z-score),[22],-0.785
same,glycan array binding signal (z-score),[23],3.07
same,glycan array binding signal (z-score),[24],1.06
same,glycan array binding signal (z-score),[25],-0.336
same,glycan array binding signal (z-score),[26],2.94
same,glycan array binding signal (z-score),[27],-0.159
same,glycan array binding signal (z-score),[28],-1.02
same,glycan array binding signal (z-score),[29],-0.913
same,glycan array binding signal (z-score),[30],-1.05
same,glycan array binding signal (z-score),[31],-0.359
same,glycan array binding signal (z-score),[32],-0.92
same,glycan array binding signal (z-score),[33],0.809
same,glycan array binding signal (z-score),[34],3.91
same,glycan array binding signal (z-score),[35],2.86
same,glycan array binding signal (z-score),[36],3.08
same,glycan array binding signal (z-score),[37],-0.606
same,glycan array binding signal (z-score),[38],-1.15
same,glycan array binding signal (z-score),[39],0.487
same,glycan array binding signal (z-score),[40],0.223
same,glycan array binding signal (z-score),[41],-1.03
